# Results as given in PubChem BioAssay (NCATS).
# Records with an inconclusive call do not appear. A call without a number means that no potency is given here. Unmarked numbers belong to inactive results. Calls of active or inactive are those of the source. Calls follow the shape of the dose curve; as a rule, active = well fitted curve in the direction sought with a large enough effect; inconclusive = small, poorly fitted or top-dose-only effect, or another doubt; inactive = no such curve, though single readings can be large; an effect the other way counts as inactive or inconclusive.
# What was measured:
# [1] = qHTS for Inhibitors of the Aldehyde Dehydrogenase Family (ALDH1A2, ALDH1A3, ALDH2, ALDH3A1) (AID 2061307); also: nearly all actives have a fitted effect of over 50% in size; as to potency: test system not described further here; potency is read from the fitted curve at half-maximal effect
# [2] = target: Aldehyde dehydrogenase, mitochondrial (Homo sapiens) (UniProt P05091); test: qHTS for Inhibitors of the Aldehyde Dehydrogenase Family (ALDH2) Primary screen (AID 2061308); also: nearly all actives have a fitted effect of over 55% in size
# [3] = target: Retinaldehyde dehydrogenase 3 (Homo sapiens) (UniProt P47895); test: qHTS for Inhibitors of the Aldehyde Dehydrogenase Family (ALDH1A3) Confirmatory screens (AID 2061311); also: nearly all actives have a fitted effect of over 60% in size; also: potency is read from the fitted curve at half-maximal effect
# [4] = target: Retinal dehydrogenase 2 (Homo sapiens) (UniProt O94788); test: qHTS for Inhibitors of the Aldehyde Dehydrogenase Family (ALDH1A2) Confirmation screens (AID 2061314); also: nearly all actives have a fitted effect of over 65% in size; also: potency is read from the fitted curve at half-maximal effect
# [5] = target: Retinaldehyde dehydrogenase 3 (Homo sapiens) (UniProt P47895); test: qHTS for Inhibitors of the Aldehyde Dehydrogenase Family (ALDH1A3) Primary screen (AID 2061315)
# [6] = target: Aldehyde dehydrogenase 1A1 (Homo sapiens) (UniProt P00352); test: qHTS for Inhibitors of the Aldehyde Dehydrogenase Family (ALDH1A1) Confirmatory screens (AID 2061316); also: nearly all actives have a fitted effect of over 65% in size; also: potency is read from the fitted curve at half-maximal effect
# [7] = BET inhibitor-based combinations targeting novel dependencies in MECOM-rearranged (r) AML: SET-2 cell line (AID 2202231); details: SET-2 AML cells viability, CellTiter-Glo luminescence, 48 h; viability: hits give low values, concentration not given here; also: potency is read from the fitted curve at half-maximal effect; nearly all actives have a fitted effect of over 35% in size
# Method in brief: (§1)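 Readout: CellTiter-Glo luminescence. Exposure: 48 h, 11 concentrations, 500 cells/well. Metric: AUC and within-line Z-AUC after DMSO/empty-well normalization.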
# [8] = BET inhibitor-based combinations targeting novel dependencies in MECOM-rearranged (r) AML: MV-4-11 cell line (AID 2202233); also: potency is read from the fitted curve at half-maximal effect; nearly all actives have a fitted effect of over 45% in size
# Method in brief: (§2)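 Seeding density was 500 cells/well, and drug exposure lasted 48 hr under standard culture conditions. Read-out used CellTiter-Glo reagent with a 15 min room-temperature incubation before luminescence measurement; AUC and Z-AUC summarize the normalized responses.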
# [9] = BET inhibitor-based combinations targeting novel dependencies in MECOM-rearranged (r) AML: HNT-34 cell line (AID 2202234); also: potency is read from the fitted curve at half-maximal effect; nearly all actives have a fitted effect of over 35% in size
# Method in brief: as §2
# [10] = BET inhibitor-based combinations targeting novel dependencies in MECOM-rearranged (r) AML: OCI-AML3 cell line (AID 2202232); details: Potency: OCI-AML3 viability; also: potency is read from the fitted curve at half-maximal effect; nearly all actives have a fitted effect of over 35% in size
# Method in brief: as §1
# [11] = BET inhibitor-based combinations targeting novel dependencies in MECOM-rearranged (r) AML: UCSD-AML1 cell line (AID 2202235); also: potency is read from the fitted curve at half-maximal effect; nearly all actives have a fitted effect of over 40% in size
# Method in brief: as §2
# [12] = BET inhibitor-based combinations targeting novel dependencies in MECOM-rearranged (r) AML: AML-191 cell line (AID 2202236; also: potency is read from the fitted curve at half-maximal effect; nearly all actives have a fitted effect of over 35% in size)
# Method in brief: as §1
# [13] = BET inhibitor-based combinations targeting novel dependencies in MECOM-rearranged (r) AML: AML-194 cell line (AID 2202237; also: potency is read from the fitted curve at half-maximal effect; nearly all actives have a fitted effect of over 40% in size)
# Method in brief: as §1
structure (smiles),measurement,setting,value
O=C(O)c1cccc(-n2cccc2/C=C2/C(=O)N(Cc3ccc(F)cc3)C(=O)N2Cc2ccc(F)cc2)c1,Potency,[1],14.2 µM (active)
same,Potency,[2],inactive
same,Potency,[3],inactive
same,Potency,[4],inactive
same,Potency,[5],inactive
same,Potency,[6],inactive
COc1ccc(C2Nc3cccc(OC)c3C(=O)N2Cc2ccccc2)cc1COc1ccc(NC(C)=O)cc1 (centres undefined),Potency,[1],1.13 µM (active)
same,Potency,[2],inactive
same,Potency,[3],12.7 µM (active)
same,Potency,[4],10.1 µM (active)
same,Potency,[5],inactive
same,Potency,[6],11.3 µM (active)
O=C(Nc1ccc(N2CCOCC2)nc1)c1cccs1,Potency,[1],25.1 µM (active)
same,Potency,[2],inactive
same,Potency,[3],22.5 µM (active)
same,Potency,[4],22.5 µM (active)
same,Potency,[5],inactive
same,Potency,[6],12.7 µM (active)
NC(=O)C1CCN(c2ncc(-c3ccc4c(c3)OC(F)(F)O4)s2)CC1,Potency,[1],10.1 µM (active)
same,Potency,[2],inactive
same,Potency,[3],inactive
same,Potency,[4],inactive
same,Potency,[5],inactive
CC(=O)Nc1ccc(OCc2cccc(C3Nc4ccccc4C(=O)N3Cc3ccco3)c2)cc1 (centres undefined),Potency,[1],10.1 µM (active)
same,Potency,[2],inactive
same,Potency,[3],12.7 µM (active)
same,Potency,[4],14.2 µM (active)
same,Potency,[5],inactive
same,Potency,[6],5.65 µM (active)
c1ccc(-n2cc(-c3nnc4n3CCCCC4)cn2)cc1,Potency,[1],inactive
same,Potency,[2],inactive
same,Potency,[3],14.2 µM (active)
same,Potency,[4],12.7 µM (active)
same,Potency,[5],inactive
same,Potency,[6],inactive
COc1ccc(C2Nc3ccccc3C(=O)N2Cc2cccc3ccccc23)cc1COc1ccc(NC(C)=O)cc1 (centres undefined),Potency,[1],3.55 µM (active)
same,Potency,[2],inactive
same,Potency,[3],12.6 µM (active)
same,Potency,[4],22.5 µM (active)
same,Potency,[5],inactive
same,Potency,[6],4 µM (active)
C=C1CN(Cc2ccc(C(=O)Nc3ccccc3N)cc2)C(=O)c2ccccc21,Potency,[1],15.8 µM (active)
same,Potency,[2],inactive
same,Potency,[3],inactive
same,Potency,[4],inactive
same,Potency,[5],inactive
Cc1c(C(=O)OCC2CCCCO2)[nH]c2c1C(=O)CC(c1ccco1)C2 (centres undefined),Potency,[1],inactive
same,Potency,[2],inactive
same,Potency,[3],14.1 µM (active)
same,Potency,[4],7.12 µM (active)
same,Potency,[5],inactive
same,Potency,[6],1.42 µM (active)
COc1ccc(-c2c(NC(C)=O)sc3c2CCNC3)cc1,Potency,[1],inactive
same,Potency,[2],inactive
same,Potency,[3],inactive
same,Potency,[4],20.1 µM (active)
same,Potency,[5],inactive
same,Potency,[6],11.3 µM (active)
COC(=O)c1ccc(O)c2ncc(N3CC[C@H](N)C3)cc12,Potency,[1],inactive
same,Potency,[2],inactive
same,Potency,[3],12.7 µM (active)
same,Potency,[4],inactive
same,Potency,[5],inactive
same,Potency,[6],11.3 µM (active)
CC(=O)Nc1ccc(-c2c(NC(C)=O)sc3c2CCNC3)cn1,Potency,[1],inactive
same,Potency,[2],inactive
same,Potency,[3],inactive
same,Potency,[4],11.3 µM (active)
same,Potency,[5],inactive
same,Potency,[6],17.9 µM (active)
NC(=O)C1CCN(c2ncc(-c3ccc(Br)cc3)s2)CC1,Potency,[1],5.65 µM (active)
same,Potency,[2],inactive
same,Potency,[3],22.4 µM (active)
same,Potency,[4],inactive
same,Potency,[5],inactive
same,Potency,[6],11.3 µM (active)
CN(CC(=O)Nc1cccc(N2CCOCC2)c1)Cc1c(O)ccc2ccccc12,Potency,[1],5.65 µM (active)
same,Potency,[2],inactive
same,Potency,[3],12.7 µM (active)
same,Potency,[4],11.3 µM (active)
same,Potency,[5],inactive
same,Potency,[6],4 µM (active)
Cc1cc(C)nc(NC(=S)N2CCN(c3cc4ccccc4cn3)CC2)c1,Potency,[1],inactive
same,Potency,[2],inactive
same,Potency,[3],6.34 µM (active)
same,Potency,[4],15.9 µM (active)
same,Potency,[6],5.04 µM (active)
Cc1ccc(-c2cc(C(=O)Nc3ccc(-c4noc(=O)[nH]4)cc3)c3ccccc3n2)cc1C,Potency,[1],7.08 µM (active)
same,Potency,[2],inactive
same,Potency,[3],11.2 µM (active)
same,Potency,[4],inactive
same,Potency,[5],inactive
same,Potency,[6],inactive
COc1ccc(C2Nc3ccccc3C(=O)N2Cc2ccccc2C)cc1COc1ccc(NC(C)=O)cc1 (centres undefined),Potency,[1],1.79 µM (active)
same,Potency,[2],inactive
same,Potency,[3],17.9 µM (active)
same,Potency,[4],17.9 µM (active)
same,Potency,[5],inactive
same,Potency,[6],25.2 µM (active)
Nc1nccc(-c2c(-c3ccc(F)cc3)ncn2C2CCCCC2)n1,Potency,[7],20.9 µM (active)
same,Potency,[8],16.6 µM (active)
same,Potency,[9],20.9 µM (active)
Cc1ccc(S(=O)(=O)Nc2cc(C(F)(F)F)ccc2C(=O)Nc2nc(-c3ccccc3)cs2)cc1,Potency,[7],14.8 µM (active)
same,Potency,[10],7.42 µM (active)
same,Potency,[8],8.33 µM (active)
same,Potency,[9],7.42 µM (active)
same,Potency,[11],8.33 µM (active)
same,Potency,[12],5.9 µM (active)
same,Potency,[13],9.34 µM (active)
NC(=O)C1CCN(c2nc(-c3ccccc3[N+](=O)[O-])cs2)CC1,Potency,[1],12.7 µM (active)
same,Potency,[2],inactive
same,Potency,[5],inactive
same,Potency,[6],5.04 µM (active)
CC(=O)C1CCN(c2ncc(-c3cccc(N(C)C)c3)s2)CC1,Potency,[1],5.65 µM (active)
same,Potency,[2],inactive
same,Potency,[5],inactive
same,Potency,[6],10.1 µM (active)
CN(CC(=O)O)c1ncnc2ccc(-c3ccc4c(c3)OCO4)cc12,Potency,[1],inactive
same,Potency,[2],inactive
same,Potency,[5],inactive
O=C(O)c1ccc(-n2cccc2/C=C2\SC(=O)N(Cc3ccc(Br)cc3)C2=O)cc1,Potency,[1],5.04 µM (active)
same,Potency,[2],inactive
same,Potency,[5],inactive
same,Potency,[6],inactive
